Four compounds from PubChem BioAssay can be followed below.

Assay [1] can be described thus: rapamycin-like changes in RPL19A-GFP expression – cell-based, S. cerevisiae, multiplex flow cytometry, primary screen (AID 1862; in the data active means percent of DMSO control GFP below about 86%;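 further: lower values mimic rapamycin by blocking the RPL19A rise seen in DMSO cells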). The note with it: S. cerevisiae RPL19A-GFP strain, flow cytometry fluorescence, 3 h; at 10 µM; stronger effect = lower value.
Assay [2] in a line: TOR pathway GLN3 branch reporter MEP2-GFP changes – S. cerevisiae, multiplex flow cytometry, primary screen (AID 1867;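 active means GFP response, as percent of the DMSO control, above the screen-wide mean plus 3 SD, about 139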;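 further: median GFP channel fluorescence of barcode-gated MEP2-GFP cells measured by flow cytometry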). The note with it: S. cerevisiae MEP2-GFP strain, 3 h, at 10 µM, stronger effect = higher value, 100% means same as DMSO wells.
Assay [3] can be described thus: TOR pathway RTG branch CIT2 reporter changes – S. cerevisiae, GFP fusion, multiplex flow cytometry, primary screen (AID 1870;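 active means percent response above a set limit, the screen-wide mean plus 3 SD, cut at about 130% in these data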;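 further: barcoded CIT2-GFP strain pooled with four other GFP strains with rapamycin as positive control; median GFP fluorescence per well over plate mean of DMSO wells so 100% = DMSO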). The note with it: S. cerevisiae CIT2-GFP expression, 3 h, at 10 µM, stronger effect = higher value. (In general: In flow cytometry, cells or beads pass a laser one at a time.)
Assay [4] is described as follows: TOR pathway LAP4-GFP level changes – S. cerevisiae, multiplex flow cytometry, primary screen (AID 1873;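 active means GFP signal, as percent of the solvent control, above the screen mean plus 3 SD, about 149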). The note with it: S. cerevisiae LAP4-GFP expression, 3 h, at 10 µM, stronger effect = higher value.
Assay [5] is described as follows: yeast AGP1-GFP level changes, GLN3 branch – cell-based, multiplex flow cytometry, S. cerevisiae, primary screen (AID 1887;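 active means GFP signal above the screen-wide mean plus 3 SD, that is over about 124.5% of the solvent control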;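 further: AGP1-GFP fusion strain of S. cerevisiae within a five-strain barcoded multiplex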). The note with it: 3 h, at 10 µM, stronger effect = higher value.
A short description of assay [6]: hit retest on RPL19A-GFP reporter strain – cell-based, S. cerevisiae, flow cytometry, cherry picks, mother/daughter gates, confirmation (AID 2270;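 active means GFP response below 50% of the DMSO control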). The note with it: 3 h, at 10 µM, stronger effect = lower value, 100 = same GFP as DMSO wells.
Assay [7] can be described thus: yeast TOR pathway reporter LAP4-GFP change – cell-based, cherry picks, flow cytometry, mother/daughter gates, confirmation (AID 2271;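 active means GFP response above 150% of the DMSO control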;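 further: ratio of sample to DMSO plate mean so 100% equals DMSO level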). The note with it: S. cerevisiae LAP4-GFP strain, 3 h, at 10 µM, stronger effect = higher value, 100 means same as DMSO control.
Assay [8] in a line: TOR pathway reporter MEP2-GFP, retest of hits – S. cerevisiae, flow cytometry GFP, cherry picks, confirmation (AID 2272;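 active means GFP response above 150% of the DMSO control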;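 further: ratio of well signal to plate DMSO mean so 100% equals DMSO level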). The note with it: S. cerevisiae MEP2-GFP strain, 3 h, at 10 µM, stronger effect = higher value.
A short description of assay [9]: TOR pathway CIT2 reporter hit retest – S. cerevisiae, GFP fusion, cherry picks, mother/daughter gates, confirmation (AID 2274;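 active means GFP response above 150% of the DMSO level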). The note with it: S. cerevisiae CIT2-GFP strain, flow cytometry, 3 h, at 10 µM, stronger effect = higher value.
The nature of assay [10]: reduced mouse 2C T cell binding to pMHC/ICAM-1 vesicles – MLPCN validation set, flow cytometry, LFA-1/ICAM-1 modulator project, pilot screen (AID 2523).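 On vesicle binding response: mean PE anti-B7-1 fluorescence of CD8+ cells relative to row control; 100% = QL9-loaded vesicles with DMSO vehicle in the same plate row.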 The note with it: 2C mouse CD8+ T cells, at 7 µM, stronger effect = lower value; double positive events: measured here: CD8+/vesicle+ event percentage.
In assay [11] the target is Integrin beta-1 (Homo sapiens) + Integrin alpha-4 (Homo sapiens) (UniProt P13612+P05556). Kind of assay: alpha4beta1 integrin LIBS antibody binding reduction – U937 cells, HUTS-21 mAb, flow cytometry, validation set, VLA-4 allosteric modulator project, pilot screen (AID 2674;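 active means inhibition above 50%, about 3 SD of the validation set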;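 further: antibody binding induced by the VLA-4 ligand LDV present at three times its Kd; 0% = LDV ligand with antibody and no compound and 100% = antibody without LDV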). The note with it: HUTS-21 LIBS mAb binding, at 6.7 µM, stronger effect = higher value, binding induced by LDV ligand.
Integrin beta-1 (Homo sapiens) + Integrin alpha-4 (Homo sapiens), sequence (P05556 whole entry, looked up): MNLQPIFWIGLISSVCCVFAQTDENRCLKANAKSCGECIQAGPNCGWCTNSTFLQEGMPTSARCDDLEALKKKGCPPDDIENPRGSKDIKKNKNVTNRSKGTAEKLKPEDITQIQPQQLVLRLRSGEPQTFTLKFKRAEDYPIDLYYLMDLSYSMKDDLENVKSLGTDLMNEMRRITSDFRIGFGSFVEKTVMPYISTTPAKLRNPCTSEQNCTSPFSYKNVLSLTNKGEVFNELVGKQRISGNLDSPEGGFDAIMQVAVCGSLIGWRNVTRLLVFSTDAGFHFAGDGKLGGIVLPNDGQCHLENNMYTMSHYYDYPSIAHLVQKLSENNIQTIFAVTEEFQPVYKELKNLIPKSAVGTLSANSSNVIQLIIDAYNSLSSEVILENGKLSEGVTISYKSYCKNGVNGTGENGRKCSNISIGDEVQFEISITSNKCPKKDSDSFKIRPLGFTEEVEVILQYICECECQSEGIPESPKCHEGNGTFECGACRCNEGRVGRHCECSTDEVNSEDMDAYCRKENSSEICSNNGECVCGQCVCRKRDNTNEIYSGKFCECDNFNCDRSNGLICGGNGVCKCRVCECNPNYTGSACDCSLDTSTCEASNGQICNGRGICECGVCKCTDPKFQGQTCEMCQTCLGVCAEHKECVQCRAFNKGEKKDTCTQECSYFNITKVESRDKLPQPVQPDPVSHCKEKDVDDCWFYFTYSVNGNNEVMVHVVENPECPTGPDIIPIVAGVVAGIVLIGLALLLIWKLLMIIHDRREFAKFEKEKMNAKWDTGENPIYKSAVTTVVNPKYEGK
Integrin beta-1 (Homo sapiens) + Integrin alpha-4 (Homo sapiens), sequence (P13612 whole entry, looked up): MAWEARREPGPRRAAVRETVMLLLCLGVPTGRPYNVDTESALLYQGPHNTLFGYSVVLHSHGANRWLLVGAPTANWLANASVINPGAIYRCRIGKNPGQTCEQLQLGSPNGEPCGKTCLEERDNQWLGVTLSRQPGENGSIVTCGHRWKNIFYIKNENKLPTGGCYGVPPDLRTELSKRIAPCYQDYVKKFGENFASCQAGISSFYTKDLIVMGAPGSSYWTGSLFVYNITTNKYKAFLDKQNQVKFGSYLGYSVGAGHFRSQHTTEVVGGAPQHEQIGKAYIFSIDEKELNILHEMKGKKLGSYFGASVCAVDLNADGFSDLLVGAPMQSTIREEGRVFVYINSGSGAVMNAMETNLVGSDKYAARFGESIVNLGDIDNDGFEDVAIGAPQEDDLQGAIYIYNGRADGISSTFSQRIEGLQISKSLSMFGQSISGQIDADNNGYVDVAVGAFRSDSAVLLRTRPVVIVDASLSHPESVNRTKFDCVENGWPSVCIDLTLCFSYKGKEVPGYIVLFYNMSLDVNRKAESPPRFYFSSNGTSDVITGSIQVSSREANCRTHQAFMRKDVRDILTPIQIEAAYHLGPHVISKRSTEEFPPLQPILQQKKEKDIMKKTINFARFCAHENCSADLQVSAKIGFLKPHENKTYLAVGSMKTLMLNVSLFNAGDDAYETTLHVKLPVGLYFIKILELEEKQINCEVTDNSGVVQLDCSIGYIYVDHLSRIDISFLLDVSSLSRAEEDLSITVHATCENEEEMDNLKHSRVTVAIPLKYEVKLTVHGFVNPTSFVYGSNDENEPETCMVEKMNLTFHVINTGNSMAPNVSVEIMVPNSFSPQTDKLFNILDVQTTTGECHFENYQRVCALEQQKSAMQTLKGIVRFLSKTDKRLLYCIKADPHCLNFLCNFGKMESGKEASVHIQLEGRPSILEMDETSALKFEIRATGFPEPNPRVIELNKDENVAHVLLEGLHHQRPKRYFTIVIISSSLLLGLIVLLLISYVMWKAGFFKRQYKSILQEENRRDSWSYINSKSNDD

The nature of assay [12]: calorie-restriction mimetic ROS inhibitors, yeast – validation compound set, pilot screen (AID 2706;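 active means superoxide response below 65% of plate, a cut near 3 SD across the whole screen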;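 further: yeast exposed to compound for one week at 30 degrees C before staining; 100% = mean of all compound wells on the same plate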). The note with it: S. cerevisiae aging, superoxide DHE fluorescence; at 10 µM; stronger effect = lower value.
Assay [13] addresses Beta-adrenergic receptor kinase 1 (Homo sapiens) (UniProt P25098). The assay is described as follows: GRK2 binders displacing RNA aptamer, biochemical, validation, human GRK2, bead flow cytometry (AID 488806;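 active means aptamer binding inhibition above 30%, about 3 SD of noise from non-fluorescent compounds; inactive means inhibition at or below 30%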). The note with it: bead-bound GRK2, FAM-aptamer displacement, at 10 µM, stronger effect = higher value.
Assay [14] concerns the target AP-2 complex subunit beta (Homo sapiens) (UniProt P63010). The assay is described as follows: beta-arrestin/AP2 interaction blockers – biochemical, validation set, GST-AP2 beads, flow cytometry, pilot screen (AID 504541;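 active means inhibition above 54%, about 3 SD of non-fluorescent compounds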;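 further: AP2 carries R879A mutation and is captured from E. coli lysate; bead-bound FITC arrestin peptide fluorescence measuring arrestin peptide binding to AP2; 0% = DMSO wells and 100% = excess unlabeled arrestin peptide control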). The note with it: FITC arrestin peptide, at 10 µM, stronger effect = higher value, AP2 beta2 appendage fragment, R879A mutant.
A short description of assay [15]: cytosolic pH regulators acting via V-ATPase – S. cerevisiae, pHLuorin, HTS validation (AID 504600; in the data active means response above about 15%;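 further: plate controls were DMSO for no effect and reference compound for full effect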). The note with it: V-ATPase proton transport, at 10 µM, stronger effect = higher value.
Assay [16] deals with anti-desmoglein-3 scFv antibody binding to human DSG3. The assay is described as follows: blockers of pathogenic pemphigus antibody–desmoglein-3 binding – biochemical, validation compound set, bead-based, flow cytometry, pilot screen (AID 588368;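 active means binding below the plate cutoff, the plate median minus 3 SD, with a reading above zero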;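 further: signal is the median channel fluorescence of bead-bound GFP antibody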). The note with it: Protein G beads, DSG3-Fc, scFv-GFP binding, at 10 µM, stronger effect = lower value.
The nature of assay [17]: Nile Red efflux blockade in pump-expressing yeast – validation compound set, multiplex, phenotypic, pilot screen (AID 588506;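 active means efflux inhibition above 0.42, the validation set average plus 4 SD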;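 further: Nile Red retained in cells so higher fluorescence means more efflux inhibition; 0 = negative control wells and 1 = enniatin B 25 µM full block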). The note with it: S. cerevisiae pump-expressing triplex, Nile Red efflux flow cytometry; at 10 µM; stronger effect = higher value; the pumps come from Candida albicans.
In assay [18] the target is ATP-binding cassette sub-family B member 6 (Homo sapiens) (UniProt Q9NP58). The assay is described as follows: blockers of ABCB6-driven porphyrin uptake – K562-ABCB6 cells, flow cytometry, validation set, pilot screen (AID 588550;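 active means inhibition above the screen-wide mean plus 3 SD, about 51%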;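 further: 0% = DMSO wells and 100% = benzethonium chloride 70 µM positive control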). The note with it: K562-ABCB6 porphyrin accumulation, 1 h, at 10 µM, stronger effect = higher value.
ATP-binding cassette sub-family B member 6 (Homo sapiens), sequence (Q9NP58 whole entry, looked up): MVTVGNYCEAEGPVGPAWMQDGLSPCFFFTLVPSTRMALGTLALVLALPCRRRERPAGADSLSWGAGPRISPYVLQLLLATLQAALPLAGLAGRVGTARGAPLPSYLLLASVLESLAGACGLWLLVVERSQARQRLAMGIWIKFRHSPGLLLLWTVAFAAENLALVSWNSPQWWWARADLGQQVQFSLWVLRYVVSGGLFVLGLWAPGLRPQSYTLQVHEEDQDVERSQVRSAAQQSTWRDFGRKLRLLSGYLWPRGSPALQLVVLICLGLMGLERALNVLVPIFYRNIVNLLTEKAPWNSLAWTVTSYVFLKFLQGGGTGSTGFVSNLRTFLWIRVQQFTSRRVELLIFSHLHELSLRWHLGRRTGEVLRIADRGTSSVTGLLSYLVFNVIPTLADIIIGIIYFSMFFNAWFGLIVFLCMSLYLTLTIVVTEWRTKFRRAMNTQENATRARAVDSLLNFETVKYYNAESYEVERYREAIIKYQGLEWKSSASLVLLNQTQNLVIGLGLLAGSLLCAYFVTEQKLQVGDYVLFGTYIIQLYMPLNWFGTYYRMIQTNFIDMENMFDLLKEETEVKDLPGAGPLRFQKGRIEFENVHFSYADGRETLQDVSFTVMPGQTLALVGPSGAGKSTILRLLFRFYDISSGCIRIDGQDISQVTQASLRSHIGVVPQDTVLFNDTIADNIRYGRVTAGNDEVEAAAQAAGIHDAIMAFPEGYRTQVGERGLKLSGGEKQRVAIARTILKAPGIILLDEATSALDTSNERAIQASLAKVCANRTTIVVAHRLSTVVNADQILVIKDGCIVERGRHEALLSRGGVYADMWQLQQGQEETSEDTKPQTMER
A short description of assay [19]: AML differentiation inducers, ER-HoxA9 marrow cells – cell-based, GFP/MAC1 double positive, flow cytometry, validation set, primary screen (AID 588685;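 active means differentiation response of at least 50%, scaled between solvent and reference control, from cells with both markers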;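 further: compound exposure lasts four days before antibody staining and flow analysis; 0% = DMSO wells and 100% = 5 µM fulvestrant positive control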). The note with it: stronger effect = higher value, normalized: vehicle 0, fulvestrant 100.
The target of assay [20] is Beta-2 adrenergic receptor (Homo sapiens) (UniProt P07550). The assay is described as follows: agonist-induced loss of surface beta2AR – cell-based, FAP fluorogen, flow cytometry, validation set, pilot screen (AID 504459;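 active means percent response above 42, roughly 3 SD of non-fluorescent test compounds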;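 further: agonist-driven loss of surface beta2AR via internalization measured by FAP dye flow cytometry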). The note with it: Am2.2-beta2AR cells, at 10 µM, stronger effect = higher value.
Beta-2 adrenergic receptor (Homo sapiens), sequence (P07550 whole entry, looked up): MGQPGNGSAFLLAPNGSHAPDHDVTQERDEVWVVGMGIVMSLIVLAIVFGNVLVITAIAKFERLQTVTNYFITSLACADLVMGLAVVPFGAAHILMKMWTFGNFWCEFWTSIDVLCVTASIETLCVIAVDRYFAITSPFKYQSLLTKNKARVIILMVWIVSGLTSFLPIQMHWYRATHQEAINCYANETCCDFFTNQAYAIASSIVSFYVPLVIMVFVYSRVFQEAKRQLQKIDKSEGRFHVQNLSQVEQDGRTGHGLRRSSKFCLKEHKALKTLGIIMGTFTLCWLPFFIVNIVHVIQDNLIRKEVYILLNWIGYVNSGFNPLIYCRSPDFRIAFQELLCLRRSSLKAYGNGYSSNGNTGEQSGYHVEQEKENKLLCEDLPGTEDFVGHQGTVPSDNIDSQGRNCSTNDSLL
Where [21] appears, read: measured here: daughter cell gate.
Where [22] appears, read: measured here: mother cell gate.

What is called inhibition is the drop in the measured response relative to a control, in per cent.

SMILES strings stand for the structures. Results filed as inconclusive are left out. Calls of active or inactive are those of the source.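 How the source made its calls, unless noted: active means response below a set limit, under 55% cells CD8-positive and vesicle-bound, and CD8 cells' 90th-percentile brightness under 279; inactive means the rest.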

Beta-adrenergic receptor kinase 1 (Homo sapiens), sequence (P25098 whole entry, looked up): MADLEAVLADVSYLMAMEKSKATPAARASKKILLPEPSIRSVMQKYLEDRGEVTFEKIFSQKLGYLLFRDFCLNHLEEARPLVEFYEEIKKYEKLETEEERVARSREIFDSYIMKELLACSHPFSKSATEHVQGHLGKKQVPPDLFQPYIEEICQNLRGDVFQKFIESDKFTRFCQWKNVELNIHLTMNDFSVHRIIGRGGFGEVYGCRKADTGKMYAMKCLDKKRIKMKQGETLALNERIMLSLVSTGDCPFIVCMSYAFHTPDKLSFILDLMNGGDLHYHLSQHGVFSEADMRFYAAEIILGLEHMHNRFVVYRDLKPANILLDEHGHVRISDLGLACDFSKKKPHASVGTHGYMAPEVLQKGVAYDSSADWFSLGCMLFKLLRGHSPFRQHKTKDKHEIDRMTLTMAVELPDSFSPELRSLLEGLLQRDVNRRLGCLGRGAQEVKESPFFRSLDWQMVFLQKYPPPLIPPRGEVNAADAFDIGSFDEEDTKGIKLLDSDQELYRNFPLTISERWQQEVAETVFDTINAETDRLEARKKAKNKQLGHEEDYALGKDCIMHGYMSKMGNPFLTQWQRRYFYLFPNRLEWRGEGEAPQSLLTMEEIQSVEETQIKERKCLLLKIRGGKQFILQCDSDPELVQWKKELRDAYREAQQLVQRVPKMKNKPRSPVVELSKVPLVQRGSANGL
AP-2 complex subunit beta (Homo sapiens), sequence (P63010 whole entry, looked up, the tested form may be a part, one chain of several): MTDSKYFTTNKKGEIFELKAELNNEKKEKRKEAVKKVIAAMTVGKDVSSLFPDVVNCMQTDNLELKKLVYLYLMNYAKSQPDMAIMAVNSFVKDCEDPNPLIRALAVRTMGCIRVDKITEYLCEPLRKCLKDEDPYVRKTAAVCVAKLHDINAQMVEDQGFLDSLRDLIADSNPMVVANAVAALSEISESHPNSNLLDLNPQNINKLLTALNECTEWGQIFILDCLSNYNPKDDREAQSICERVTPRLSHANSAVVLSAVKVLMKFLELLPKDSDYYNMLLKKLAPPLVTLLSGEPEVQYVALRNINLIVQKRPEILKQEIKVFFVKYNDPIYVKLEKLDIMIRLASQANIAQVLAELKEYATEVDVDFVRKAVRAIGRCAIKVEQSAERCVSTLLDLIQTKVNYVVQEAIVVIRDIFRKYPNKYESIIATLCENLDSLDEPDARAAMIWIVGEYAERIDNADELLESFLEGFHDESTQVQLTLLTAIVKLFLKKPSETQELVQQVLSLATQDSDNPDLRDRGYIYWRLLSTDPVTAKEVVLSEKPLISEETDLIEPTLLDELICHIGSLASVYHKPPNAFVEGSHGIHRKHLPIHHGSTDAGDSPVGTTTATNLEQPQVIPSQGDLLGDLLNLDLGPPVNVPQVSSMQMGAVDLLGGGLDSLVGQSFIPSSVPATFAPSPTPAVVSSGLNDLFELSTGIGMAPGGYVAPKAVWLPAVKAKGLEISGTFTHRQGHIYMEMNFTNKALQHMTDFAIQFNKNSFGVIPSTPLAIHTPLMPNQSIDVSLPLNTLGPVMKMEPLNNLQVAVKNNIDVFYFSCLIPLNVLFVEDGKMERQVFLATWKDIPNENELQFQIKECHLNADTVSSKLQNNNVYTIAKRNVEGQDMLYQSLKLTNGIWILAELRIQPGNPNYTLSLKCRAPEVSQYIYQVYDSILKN

Regarding `Nc1[nH]c(=O)ncc1F`, the percent of DMSO control GFP in assay [1] is 84.2% (active). Besides, the GFP response vs DMSO in [2] is 107% (inactive); in [4], 113% (inactive); in assay [6], 74.7% (inactive); in assay [6] (setting [21]), 70.4%; in assay [6] (setting [22]) it was 78.1%; in assay [8] it was 106% (inactive). For the same compound, the percent response of DMSO control in assay [3] was 87.1% (inactive). Besides, the GFP response, % of DMSO was 80.8% (inactive) in [5], 80.6% (inactive) in assay [9], 79.7% in assay [9] (setting [21]) and 81.6% in [9] (setting [22]). In addition, the GFP response relative to DMSO in assay [7] is 107% (inactive); in [7] (measured here: daughter cell gate response), 95%; in [7] (measured here: mother cell gate response), 111%. The double positive events in [10] turned out to be 61.3%. The vesicle binding response in assay [10] was 142% (inactive). The values for the inhibition in [11], in assay [14] and in assay [18] were 10% (inactive), 27% (inactive) and 1% (inactive), respectively. In addition, in assay [12], the superoxide response (% of plate) is 67.3% (inactive). Moreover, in [13], the aptamer binding inhibition was 0% (inactive). Also, in assay [15], the response is -5.4% (inactive). In addition, in assay [16], the binding (% of control) is 108% (inactive). Also, the efflux inhibition (fraction of control) in [17] is 0.33 (inactive). Moreover, the differentiation response in [19] was 7.87% (inactive).
As to `COc1ccc(NC(=O)CC(c2ccccc2)c2ccco2)cc1` (configuration not stated), the percent of DMSO control GFP in [1] was 103% (inactive). Also, the GFP response vs DMSO in assay [2] is 97.2% (inactive); in [4] it was 86.8% (inactive). Moreover, the percent response of DMSO control in [3] was 105% (inactive). Moreover, the GFP response, % of DMSO in assay [5] was 96.8% (inactive). In assay [10], this compound returned a double positive events of 62.8%. Also, the vesicle binding response in assay [10] was 164% (inactive). The inhibition in [11] is -15% (inactive); in assay [14], -3.8% (inactive); in assay [18], 3% (inactive). The superoxide response (% of plate) in assay [12] is 91.5% (inactive). Further, the aptamer binding inhibition in [13] was 2% (inactive). Further, the response in assay [20] was -5.85% (inactive); in assay [15] it was 3.58% (inactive). Moreover, the binding (% of control) in assay [16] was 100% (inactive). Besides, in [17], the efflux inhibition (fraction of control) was -0.07 (inactive). Also, the differentiation response in assay [19] was 1.22% (inactive).
`CCOc1ccc(OCCSc2nc3ccccc3[nH]2)cc1`: in assay [1], the percent of DMSO control GFP was 98.2% (inactive). Besides, the GFP response vs DMSO in assay [2] was 98.5% (inactive); in assay [4], 108% (inactive). Moreover, in assay [3], the percent response of DMSO control is 101% (inactive). For the same compound, the GFP response, % of DMSO in [5] was 83.3% (inactive). The same compound yielded a double positive events in assay [10] of 60.3%. Also, in [10], the vesicle binding response was 186% (inactive). The inhibition was 16% (inactive) in [11], -5.21% (inactive) in [14] and 3% (inactive) in [18]. In assay [12], the superoxide response (% of plate) is 107% (inactive). Further, the aptamer binding inhibition in [13] was 4% (inactive). Besides, the response in assay [20] was -17.3% (inactive); in assay [15], 1.04% (inactive). Also, in assay [16], the binding (% of control) was 98.7% (inactive). For the same compound, the efflux inhibition (fraction of control) in [17] is 0.05 (inactive). In assay [19], the differentiation response is -7.2% (inactive).
For the compound `O=C1C(=O)c2ccccc2C(O)=C1c1ccccc1F`, the percent of DMSO control GFP in assay [1] was 111% (inactive). Further, the GFP response vs DMSO in assay [2] was 99.9% (inactive); in assay [4], 109% (inactive). Also, the percent response of DMSO control in assay [3] was 71.2% (inactive). The GFP response, % of DMSO in assay [5] was 85% (inactive). In [10], this compound had a double positive events of 54.9%. For the same compound, the vesicle binding response in assay [10] was 15.9% (active). In addition, the inhibition in assay [11] was -11.8% (inactive); in assay [14], 5.16% (inactive); in [18], 5% (inactive). Further, the superoxide response (% of plate) in assay [12] is 175% (inactive). Moreover, the aptamer binding inhibition in assay [13] is 6% (inactive). Also, the response in assay [20] was 4.63% (inactive); in assay [15], 0.28% (inactive). In addition, in [16], the binding (% of control) was 99% (inactive). The efflux inhibition (fraction of control) in assay [17] was 0.46 (active). Also, the differentiation response in assay [19] was 14.1% (inactive).
